Compounds with a hit are over-represented: about 7.7% of the library has one in this group of screens.
HCMV antiviral: qHTS Assay for inhibitors of the human cytomegalovirus (HCMV); HFF cells, HCMV-luciferase reporter, 72 h; active compounds read low; activity change, negative = inhibition, % at 57.5 µM; actives 4.5% (n = 410,000); in the data active means activity change below about -60%; inconclusive means no clear call, values can overlap the other calls; inactive means above about -39%
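Cell-based, HFFs, 1000 cells/well, 16 h 37C; cpds in DMSO + HCMV-luc, MOI 1 PFU/cell; 72 h 37C; OneGlo luminescence after 5 min RT; norm. to buffer vs Salinomycin 10uM.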
FMDV inh: High Throughput Screening for Foot and Mouth Disease Virus Antivirals; Potency, µM (top dose mostly 57.9 µM), hits mostly inhibitors; AID 1159524, 2015; FMDV antiviral cell-based qHTS; actives 1.2% (n = 410,000); calls by dose curve; tested in HEK293T cells; further: read-out not given here; nearly all actives have a fitted effect of over 45% in size
Giardia FBPA inh-1: qHTS Assay for Inhibitors of Fructose-1,6-bisphosphate Aldolase from Giardia Lamblia; Potency, µM (titrated, usually from 59.6 µM), actives largely listed as inhibitors; actives 0.71% (n = 290,000); AID 2451, 2010; purified Giardia FBPA; A8B2U2; further: nearly all actives have a fitted effect of over 55% in size
Target sequence (A8B2U2 whole entry, looked up): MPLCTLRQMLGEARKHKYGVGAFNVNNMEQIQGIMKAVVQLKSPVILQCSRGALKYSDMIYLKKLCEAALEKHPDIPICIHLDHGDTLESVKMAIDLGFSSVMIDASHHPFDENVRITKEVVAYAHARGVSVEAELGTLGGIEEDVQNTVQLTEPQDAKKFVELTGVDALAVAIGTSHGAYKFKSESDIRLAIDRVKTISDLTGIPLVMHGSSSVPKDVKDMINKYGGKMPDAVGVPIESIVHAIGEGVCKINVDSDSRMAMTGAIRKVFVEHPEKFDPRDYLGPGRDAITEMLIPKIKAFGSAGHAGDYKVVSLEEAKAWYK
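40 nM FBPA preincubated 10 min at RT with compound (up to 57.5 uM final), then substrate plus GAPDH/TPI/NAD/arsenate coupling and diaphorase/resazurin added. Fluorescence read after 20 min at RT, 525/598 nm.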
RE007 growth inh: qHTS Assay for Inhibitors of the HIV-1 protein Vpr. Potency, µM (highest dose often 92.2 µM), usual class: inhibitors. S. pombe RE007 Vpr strain, BacTiter-Glo ATP luminescence, 24 h. AID 651644, 2012. actives 0.21% (n = 360,000); active means well fitted falling curve with a large enough effect; inconclusive means small, poorly fitted or top-dose-only effect; inactive means no such curve, though single readings can be large or run the other way; further: nearly all actives have a fitted effect of over 50% in size
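Fission yeast strain RE007, carrying one chromosomally integrated HIV-1 vpr copy, was seeded at OD 0.01 in PMG+AL medium with 23 nL pinned compound. After 24 h at 30 °C and 99% humidity, viability was read by BacTiter-Glo luminescence.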
Sm TGR inh: qHTS Assay for the Inhibitors of Schistosoma Mansoni Peroxiredoxins; purified TGR, DTNB reduction, TNB absorbance 405 nm; Potency, µM (top dose mostly 114 µM), actives largely listed as inhibitors; actives 3% (n = 360,000); further: nearly all actives have a fitted effect of over 60% in size
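TGR 20 nM + NADPH 100 uM (dispensed conc.), cpd preinc 15 min RT; start with NADPH (500 uM addition) then DTNB (15 mM addition). Kinetic TNB absorbance, 405 nm filter. Four-parameter Hill fit across titration.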
TbPYK inhibitor: qHTS of Trypanosoma Brucei Inhibitors; TbPYK enzyme, Kinase-Glo Plus ATP luminescence, 45 min; Potency, µM (top dose mostly 76.8 µM), actives largely listed as inhibitors; pyruvate kinase (Trypanosoma brucei), Q57TT1; actives 0.12% (n = 410,000); further: nearly all actives have a fitted effect of over 50% in size
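Activity of T. brucei pyruvate kinase was followed by Kinase-Glo Plus luminescence after the enzyme reacted 45 min at room temperature with 130 uM ADP (final) and substrate. Test compounds were added before ADP at multiple concentrations.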
Giardia growth: qHTS Assay for Inhibitors of Fructose-1,6-bisphosphate Aldolase from Giardia Lamblia: Giardia lamblia growth inhibition; Potency, µM (series often up to 57.5 µM), most hits filed as inhibitors; Giardia lamblia trophozoite growth inhibition; actives 5% (n = 1,500); AID 2785, 2010; shares compounds with Giardia FBPA inh-1;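 further: trophozoites exposed to compound for 48 h at 37 °C; nearly all actives have a fitted effect of over 70% in size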
Mammal cell tox: qHTS Assay for Inhibitors of Fructose-1,6-bisphosphate Aldolase from Giardia Lamblia: Mammalian cellular toxicity | shares compounds with Giardia FBPA inh-1 | mammalian cell viability counter-screen, qHTS | Potency, µM (doses to about 57.5 µM), actives largely listed as inhibitors | actives 4% (n = 1,500) | AID 2786, 2010;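 further: Chinese hamster ovary cells used as mammalian cytotoxicity surrogate; viability measured as cellular ATP by luminescence; compound exposure lasted 48 h before reading; nearly all actives have a fitted effect of over 60% in size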
Giardia FBPA inh-2: qHTS Assay for Inhibitors of Fructose-1,6-bisphosphate Aldolase from Giardia Lamblia: Primary screen confirmation; shares compounds with Giardia FBPA inh-1; AID 2787, 2010; purified Giardia aldolase enzyme activity, qHTS; Potency, µM (highest dose often 57.5 µM), most hits filed as inhibitors; actives 5% (n = 1,500); further: nearly all actives have a fitted effect of over 45% in size
Rabbit FBPA inh: qHTS Assay for Inhibitors of Fructose-1,6-bisphosphate Aldolase from Giardia Lamblia: Rabbit FBPA Selectivity. actives 4% (n = 1,500). shares compounds with Giardia FBPA inh-1. Potency, µM (titrated, usually from 57.5 µM), actives largely listed as inhibitors. Rabbit muscle FBPA enzyme inhibition, selectivity counter-screen; further: nearly all actives have a fitted effect of over 60% in size
Target sequence (P00883 whole entry, looked up): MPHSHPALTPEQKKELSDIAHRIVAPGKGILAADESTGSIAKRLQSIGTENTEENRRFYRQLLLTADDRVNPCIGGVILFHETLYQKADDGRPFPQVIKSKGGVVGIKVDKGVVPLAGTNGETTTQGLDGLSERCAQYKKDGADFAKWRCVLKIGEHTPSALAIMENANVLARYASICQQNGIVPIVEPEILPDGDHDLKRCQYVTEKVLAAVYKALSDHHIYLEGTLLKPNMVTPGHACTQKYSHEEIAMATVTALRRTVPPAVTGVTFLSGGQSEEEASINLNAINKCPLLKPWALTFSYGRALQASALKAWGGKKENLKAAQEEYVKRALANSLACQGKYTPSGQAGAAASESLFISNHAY
GAPDH coupling: qHTS Assay for Inhibitors of Fructose-1,6-bisphosphate Aldolase from Giardia Lamblia: Coupling assay counterscreen confirmation | shares compounds with Giardia FBPA inh-1 | GAPDH coupling enzyme counterscreen, biochemical, qHTS | Potency, µM (series often up to 57.5 µM), actives largely listed as inhibitors | actives 6% (n = 1,500); further: nearly all actives have a fitted effect of over 55% in size
A number is an active result; – = inactive; ? = inconclusive; · = no result given; [ ] = remark or other dose. Unless noted, the call rests on the fitted dose curve; in most records, active means well fitted curve in the direction sought with a large enough effect; inconclusive means small, poorly fitted or top-dose-only effect, or another doubt; inactive means no such curve, though single readings can be large; an effect the other way counts as inactive or inconclusive.

SMILES	HCMV antiviral	FMDV inh	Giardia FBPA inh-1	RE007 growth inh	Sm TGR inh	TbPYK inhibitor	Giardia growth	Mammal cell tox	Giardia FBPA inh-2	Rabbit FBPA inh	GAPDH coupling
COCCNc1oc(-c2cccs2)nc1S(=O)(=O)c1ccc(C)cc1	–	–	–	–	–	–	·	·	·	·	·
COc1ccc(-c2cc(-c3ccccc3)nc(SCC(=O)CC(=O)OC(C)C)c2C#N)cc1	–	–	·	·	–	–	·	·	·	·	·
CCSS(=O)(=O)c1cccc2cccnc12	–	?	16µM	5.6µM	–	10µM	–[10.4 µM]	–	–	?	?
CC1CCCN(S(=O)(=O)c2ccc(C(=O)Nc3nnc(C4=COCCO4)o3)cc2)C1 (stereo not given)	–	·	28µM	·	–	·	–	–	–	–	–
O=C(O)c1cc(-c2cc(C(=O)O)c3ccccc3n2)nc2ccccc12	·	·	2.5µM	·	–	·	–	–	–	–	–
Cc1cc(C)n2c(=S)[nH]nc2n1	–	–	2.2µM	–	–	10µM	–	–	–	?	–
CN1CCN(CC(=O)Nc2ccc(S(=O)(=O)N(C)C)cc2)CC1	–	–	14µM	–	–	–	?	–	–	–	–
Cc1ccccc1N=Cc1cccc(O)c1O	·	–	5.6µM	·	5µM	–	20µM	–	11µM	32µM	32µM
CC1CCCCN1S(=O)(=O)c1ccc(C(=O)Nc2nnc(-c3ccccn3)o2)cc1 (stereo not given)	–	–	18µM	–	–	–	–	–	–	–	–
Nc1nonc1C(=O)N/N=C/c1ccc(Br)o1	–	–	–	–	–	–	·	·	·	·	·
COc1ccc2c(c1)-c1nc(/N=C/c3cccc(OC)c3O)sc1CC2	–	–	1.4µM	?	–	–	–	–	?	?	?
Cc1ccccc1NC(=O)CSc1nc2c(oc3ccccc32)c(=O)n1Cc1ccco1	–	–	·	·	–	–	·	·	·	·	·
CCn1c(O)c(C(c2ccccn2)c2c(O)n(CC)c(=S)[nH]c2=O)c(=O)[nH]c1=S	–	–	18µM	–	–	–	–[10.4 µM]	–	–	–	–
N#C/C(=C/c1ccco1)C(N)=S	–	–	16µM	–	–	–	?	–	–	–	–
O=c1nc(N/N=C/c2c[nH]c3ccccc23)cn[nH]1	–	–	18µM	–	–	–	–	–	–	–	–
O=c1[nH]c(=S)[nH]c(O)c1C(c1ccccn1)c1c(O)[nH]c(=S)[nH]c1=O	–	–	16µM	–	–	–	–[10.4 µM]	–	–	–	–
CS(=O)(=O)c1ccc(-c2cccc3c2OC(CNC(=O)c2cc(C4CC4)[nH]n2)C3)cc1 (stereo not given)	·	–	·	·	·	·	·	·	·	·	·
CC(C)[C@H](CN(N=O)[C@@H](Cc1ccccc1)CN(C)N=O)N(CCc1ccccc1)N=O	–	–	–	–	–	–	·	·	·	·	·
COc1ccc(C2CC(=O)N3CN(c4ccccc4F)CSC3=C2C#N)cc1OC (stereo not given)	–	–	2.8µM	–	?	3.2µM	?	–	?	32µM	?
COc1ccc(CNc2nc(-c3ccco3)nn2C(=O)c2ccccc2C)cc1	–	–	·	·	–	–	·	·	·	·	·
CCCn1c(C(O)c2ccc(OC)cc2)nc2ccccc21 (stereo not given)	–	–	–	–	–	–	·	·	·	·	·
Cc1ccc2oc(=O)c(/C=C(\O)c3ccco3)nc2c1	–	–	20µM	–	?	–	–	–	–	–	–
O=C(N/N=C/c1ccccn1)c1ccc2nc[nH]c2c1	?	–	16µM	–	–	–	–[10.4 µM]	–	–	–	–
Cc1ccc(C(C)C)c(OCC(=O)NN=C(CCl)CCl)c1	·	·	16µM	·	?	·	?	–	–	–	–
O=C(Nc1nnc(C2=COCCO2)o1)c1ccc(S(=O)(=O)N2CCOCC2)cc1	–	–	20µM	–	–	–	?	–	–	–	–
SMILES	HCMV antiviral	FMDV inh	Giardia FBPA inh-1	RE007 growth inh	Sm TGR inh	TbPYK inhibitor	Giardia growth	Mammal cell tox	Giardia FBPA inh-2	Rabbit FBPA inh	GAPDH coupling
CCOC(=O)N1CCN(Cc2ccc3ccccc3c2)CC1	–	–	25µM	–	–	–	–[10.4 µM]	–	–	–	–
COc1cc2[nH]c3c(Cl)ncnc3c2cc1OC	–	–	–	–	–	–	·	·	·	·	·
O=C1CCN(S(=O)(=O)c2ccc(Cl)cc2)C(c2ccccc2)C1 (stereo not given)	–	·	·	·	·	·	·	·	·	·	·
Cc1cc2c(c(=O)o1)[C@@]1(C(=O)N(C)c3ccc([N+](=O)[O-])cc31)C1=C(CCCC1=O)O2	–	·	·	·	·	·	·	·	·	·	·
COc1ccc(N2CSC3=C(C#N)C(c4cccc(OC)c4OC)CC(=O)N3C2)cc1 (stereo not given)	–	–	2µM	–	22µM	13µM	–	–	?	?	?
CCOC(=O)c1cc(NC(=O)c2ccc(OC)cc2)c(=O)n2c1oc1ccc(Cl)cc12	–	–	·	·	–	–	·	·	·	·	·
O=C(N/N=C/C=C/c1cccc([N+](=O)[O-])c1)c1ccncc1	–	–	16µM	–	–	–	28µM	–	–	–	–
CCN(CC)c1nc(N2CCN(CCO)CC2)nc2ccccc12	–	–	13µM	–	–	–	–	–	–	–	–
Cc1ccc(S(=O)(=O)ON2C(=O)c3cccc4cccc(c34)C2=O)cc1	–	–	–	–	–	–	·	·	·	·	·
CCn1cc(C(=O)Nc2cccc(Cl)c2)c2cc(OC)c(OC)cc2c1=O	–	–	·	·	–	–	·	·	·	·	·
Cc1nnc(SCc2cc(=O)[nH]c(=S)[nH]2)s1	–	–	7.9µM	–	·	–	–	–	–	–	–
COc1ccc(OC)c(-c2ccc(O)c(CN3CCc4c([nH]c5ccccc45)C3)c2)c1	·	–	·	·	·	·	·	·	·	·	·
Cc1csc(N/N=C/c2ccccn2)n1	-103	?	16µM	?	–	–	–[10.4 µM]	25µM	–	–	–

Screening results: PubChem BioAssay, National Center for Advancing Translational Sciences (NCATS)
